From paper PMC11995724, “Antibiotic target discovery by integrated phenotypic and activity-based profiling of electrophilic fragments” (Cell chemical biology, 2025)
Screen size: about 3,200 compounds; about 75 (2%) showed an effect of 50% or more. The full list was thinned out, with strong results kept by preference.

system: T1, S. aureus MSSA476; design: species or system S. aureus MSSA476 (TSB) or V. cholerae SAD30 (LB); 384-well bacterial growth screen at 25 uM, OD600 relative to DMSO control; conditions: relative growth, OD600, TSB; 25 µM; inhibitor
T1 construct: MSSA476

| Compound | % of control remaining [%] |
| --- | --- |
| CCc1ccccc1NC(=O)CN(C)C(=O)C(C)Cl (centres unmarked) [4-P05, 2-chloro-N-{[(2-ethylphenyl)carbamoyl]methyl}-N-methylpropanamide] | 90.7099 |
| O=C(CCl)Nc1c(Cl)cccc1C(F)(F)F [5-B04, 2-chloro-N-[2-chloro-6-(trifluoromethyl)phenyl]acetamide] | 82.3315 |
| N#CC(=Cc1cccc(F)c1)C(=O)Nc1cc(Cl)ccc1Cl [9-P03, 2-cyano-N-(2,5-dichlorophenyl)-3-(3-fluorophenyl)prop-2-enamide] | 107.865 |
| COc1cc(C)c(C=C(C#N)C(=O)Nc2ccc(C)cc2)cc1C(C)C [9-C04, 2-cyano-3-[4-methoxy-2-methyl-5-(propan-2-yl)phenyl]-N-(4-methylphenyl)prop-2-enamide] | 99.176 |
| CC(Cl)C(=O)Nc1ccc(NC(=O)c2cccs2)cc1 (centres unmarked) [6-G07, N-[4-(2-chloropropanamido)phenyl]thiophene-2-carboxamide] | 112.683 |
| CSc1ccc(C(=O)CCl)cc1 [10-E07, 2-chloro-1-[4-(methylsulfanyl)phenyl]ethan-1-one] | 2.1875 |
| Cc1ccc(C=C(C#N)C(=O)Nc2nccs2)s1 [8-P13, 2-cyano-3-(5-methylthiophen-2-yl)-N-(1,3-thiazol-2-yl)prop-2-enamide] | 93.61 |
| C=CC(=O)NCc1cc(Cl)cc(S(C)(=O)=O)c1 [3-N15, N-[(3-chloro-5-methanesulfonylphenyl)methyl]prop-2-enamide] | 97.5185 |
| CCC(=O)Nc1ccc(C(=O)CCl)cc1 [10-C03, N-[4-(2-chloroacetyl)phenyl]propanamide] | 1.5625 |
| CCC(c1cc(Cl)cc(Cl)c1)N(C)C(=O)CCl (centres unmarked) [7-L10, 2-chloro-N-[1-(3,5-dichlorophenyl)propyl]-N-methylacetamide] | 75.0392 |
| Cc1cc(CN(C(=O)CCl)c2csnc2C)cs1 [5-C12, 2-chloro-N-(3-methyl-1,2-thiazol-4-yl)-N-[(5-methylthiophen-3-yl)methyl]acetamide] | 105.282 |
| NC(=O)COc1ccc(C(=O)CCl)cc1 [10-M07, 2-[4-(2-chloroacetyl)phenoxy]acetamide] | 111.563 |
| Cl.O=C(CCl)NCC(c1ccccc1Cl)N1CCCC1 (centres unmarked) [6-G17, 2-chloro-N-[2-(2-chlorophenyl)-2-(pyrrolidin-1-yl)ethyl]acetamide hydrochloride] | 101.415 |
| O=C(CCl)N(Cc1ccc(F)cc1)C1CCCCC1 [4-I13, 2-chloro-N-cyclohexyl-N-[(4-fluorophenyl)methyl]acetamide] | 87.6608 |
| CC(Cl)C(=O)N(Cc1nnc(-c2ccccc2Cl)o1)C1CC1 (centres unmarked) [5-B17, 2-chloro-N-{[5-(2-chlorophenyl)-1,3,4-oxadiazol-2-yl]methyl}-N-cyclopropylpropanamide] | 92.5319 |
| Cc1cc(C(=O)CCl)c(C)n1-c1cccc([N+](=O)[O-])c1 [10-B16, 2-chloro-1-[2,5-dimethyl-1-(3-nitrophenyl)-1H-pyrrol-3-yl]ethan-1-one] | 136.563 |
| O=C1C=CC(=O)N1CCc1ccccc1F [10-G03, 1-[2-(2-fluorophenyl)ethyl]-2,5-dihydro-1H-pyrrole-2,5-dione] | 4.375 |
| Cc1ccc(C=C(C#N)C(=O)NCc2ccco2)o1 [8-P19, 2-cyano-N-[(furan-2-yl)methyl]-3-(5-methylfuran-2-yl)prop-2-enamide] | 89.6266 |
| COc1ccc(N2C(=O)C=CC2=O)c([N+](=O)[O-])c1 [10-L11, 1-(4-methoxy-2-nitrophenyl)-2,5-dihydro-1H-pyrrole-2,5-dione] | 100 |
| C=CC(=O)NCC1(OC)CCC(C)CC1 (centres unmarked) [1-P08, N-[(1-methoxy-4-methylcyclohexyl)methyl]prop-2-enamide] | 89.3187 |
| O=C(CCl)c1ccc(F)c(F)c1 [10-L13, 2-chloro-1-(3,4-difluorophenyl)ethan-1-one] | 110.313 |
| Cc1cc(C=C(C#N)C(=O)Nc2ccccc2)c(C)n1C1CC1 [8-E14, 2-cyano-3-(1-cyclopropyl-2,5-dimethyl-1H-pyrrol-3-yl)-N-phenylprop-2-enamide] | 129.793 |
| CC1Cc2cc(C(=O)CCl)ccc2N1S(C)(=O)=O (centres unmarked) [10-A04, 2-chloro-1-(1-methanesulfonyl-2-methyl-2,3-dihydro-1H-indol-5-yl)ethan-1-one] | 1.875 |
| C=CCNC(=O)C(C#N)=Cc1sccc1C [9-P07, 2-cyano-3-(3-methylthiophen-2-yl)-N-(prop-2-en-1-yl)prop-2-enamide] | 115.955 |

| Compound | % of control remaining [%] |
| --- | --- |
| COc1ccccc1N1C(=O)C=CC1=O [10-O10, 1-(2-methoxyphenyl)-2,5-dihydro-1H-pyrrole-2,5-dione] | 118.438 |
| Cn1cccc1C(=O)CCl [10-B04, 2-chloro-1-(1-methyl-1H-pyrrol-2-yl)ethan-1-one] | 122.188 |
| Cc1cc(C(=O)CCl)c(C)n1-c1ccc(S(N)(=O)=O)cc1 [10-N14, 4-[3-(2-chloroacetyl)-2,5-dimethyl-1H-pyrrol-1-yl]benzene-1-sulfonamide] | 121.875 |
| CC1CCN(C(=O)CCl)c2cc(C(F)(F)F)ccc2S1 (centres unmarked) [5-J07, 2-chloro-1-[2-methyl-7-(trifluoromethyl)-2,3,4,5-tetrahydro-1,5-benzothiazepin-5-yl]ethan-1-one] | 106.011 |
| Cc1ccc(-n2c(C)cc(C(=O)CCl)c2C)cc1F [10-C06, 2-chloro-1-[1-(3-fluoro-4-methylphenyl)-2,5-dimethyl-1H-pyrrol-3-yl]ethan-1-one] | -0.3125 |
| N#CC(=Cc1c(F)c(F)c(F)c(F)c1F)C(=O)NC1CCCCC1 [8-O15, 2-cyano-N-cyclohexyl-3-(2,3,4,5,6-pentafluorophenyl)prop-2-enamide] | 32.5311 |
| O=C1C=CC(=O)N1CCc1ccc(F)cc1 [10-C21, 1-[2-(4-fluorophenyl)ethyl]-2,5-dihydro-1H-pyrrole-2,5-dione] | 70.9375 |
| COc1ccc(C2=NN(C(=O)CCl)C(c3cccc(F)c3)C2)cc1 (centres unmarked) [6-P04, 2-chloro-1-[5-(3-fluorophenyl)-3-(4-methoxyphenyl)-4,5-dihydro-1H-pyrazol-1-yl]ethan-1-one] | 145.463 |
| C=CC(=O)N1CCCN(C(=O)c2ccc(OC)cc2)CC1 [3-A21, 1-[4-(4-methoxybenzoyl)-1,4-diazepan-1-yl]prop-2-en-1-one] | 128.864 |
| NC(=O)c1ccc(NC(=O)CCl)cc1 [4-P04, 4-(2-chloroacetamido)benzamide] | 95.2835 |
| CC(O)=C(C#N)C(=O)Nc1ccc(-c2ccccc2Cl)c(Cl)c1 [9-L22, 2-cyano-N-{2,2'-dichloro-[1,1'-biphenyl]-4-yl}-3-hydroxybut-2-enamide] | 33.2584 |
| O=C(CCl)NSc1ccc([N+](=O)[O-])cc1 [4-P13, 2-chloro-N-[(4-nitrophenyl)sulfanyl]acetamide] | 1.906 |
| Cc1cccc(CC(=O)CCl)c1 [10-I19, 1-chloro-3-(3-methylphenyl)propan-2-one] | 130.938 |
| CCCC(=O)Nc1ccc(C(=O)C(C)Cl)cc1 (centres unmarked) [10-O06, N-[4-(2-chloropropanoyl)phenyl]butanamide] | 121.875 |
| Cc1cc(C(=O)CCl)c(C)n1-c1ccc(Cl)c(Cl)c1 [10-D18, 2-chloro-1-[1-(3,4-dichlorophenyl)-2,5-dimethyl-1H-pyrrol-3-yl]ethan-1-one] | -0.3125 |
| N#CC(=Cc1ccccc1Cl)C(=O)NCc1ccccc1 [9-F13, N-benzyl-3-(2-chlorophenyl)-2-cyanoprop-2-enamide] | 78.2022 |
| CCNC(=O)C(C#N)=Cc1ccc(OC(F)F)cc1 [8-E05, 2-cyano-3-[4-(difluoromethoxy)phenyl]-N-ethylprop-2-enamide] | 113.527 |
| Cc1cc(C)cc(-c2cc(NC(=O)CCl)n(-c3ccccc3)n2)c1 [4-K04, 2-chloro-N-[3-(3,5-dimethylphenyl)-1-phenyl-1H-pyrazol-5-yl]acetamide] | 80.4192 |
| Cc1cc(C(=O)CCl)c(C)n1-c1ccc(C(C)(C)C)cc1 [10-N20, 1-[1-(4-tert-butylphenyl)-2,5-dimethyl-1H-pyrrol-3-yl]-2-chloroethan-1-one] | 101.875 |
| CC(Cl)C(=O)N1CCCC(NS(=O)(=O)c2cccc(F)c2)C1 (centres unmarked) [7-C13, N-[1-(2-chloropropanoyl)piperidin-3-yl]-3-fluorobenzene-1-sulfonamide] | 102.355 |
| Cc1cc(NC(=O)CCl)c([N+](=O)[O-])cc1C [4-F21, 2-chloro-N-(4,5-dimethyl-2-nitrophenyl)acetamide] | 87.2797 |
| O=C(CCl)N1N=C(c2cccs2)CC1c1ccccc1O (centres unmarked) [4-K20, 2-chloro-1-[5-(2-hydroxyphenyl)-3-(thiophen-2-yl)-4,5-dihydro-1H-pyrazol-1-yl]ethan-1-one] | 3.049 |
| Cc1ccccc1-n1c(C)cc(C(=O)CCl)c1C [10-H20, 2-chloro-1-[2,5-dimethyl-1-(2-methylphenyl)-1H-pyrrol-3-yl]ethan-1-one] | 118.75 |
